# Screening results deposited in PubChem BioAssay by National Center for Advancing Translational Sciences (NCATS).
# Hits are enriched below; roughly 19% of the tested compounds scored in any of these assays.
# Pf growth 96h: P. falciparum growth inhibition at 96 hours; Potency, µM (series often up to 28.7 µM), without a hit: top-dose activity change, negative = inhibition, actives largely listed as inhibitors; AID 504834; 6.9% of 320,000 active; P. falciparum luciferase reporter growth, 96 h; also: potency is read from the fitted curve at half-maximal effect; % is scaled to controls: 0 for no effect and ±100 for the full control effect
#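 Infected RBCs, 2% Hct / 0.05% parasitemia final; luciferase-reporter P. falciparum; cpd 96 h, 37 C, 5% CO2; luciferase detection reagent; luminescence.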
# Pf growth 48h: P. falciparum growth inhibition at 48 hours (one generation); P. falciparum luciferase growth in erythrocytes, 48 h; Potency, µM (doses to about 28.7 µM), without a hit: top-dose activity change, negative = inhibition, most hits filed as inhibitors; 5.9% of 310,000 active; AID 504832; also: potency is read from the fitted curve at half-maximal effect; % is scaled to controls: 0 for no effect and ±100 for the full control effect
#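 Read-out is firefly luciferase luminescence from an integrated reporter in P. falciparum, so falling signal marks reduced parasite growth. Infected erythrocytes were at 2% hematocrit and 0.1% parasitemia (final) in Albumax-supplemented RPMI 1640.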
# Lassa entry inh: blocks Lassa virus binding to or entry into cells; Lassa virus pseudotype entry inhibition, cell reporter; Potency, µM (series often up to 37.9 µM), for the others: top-dose activity change, negative = inhibition, most hits filed as inhibitors; 1.2% of 300,000 active; AID 540256; calls by dose curve; tested in HEK293 cells; also: potency is read from the fitted curve at half-maximal effect; % is scaled to controls: 0 for no effect and ±100 for the full control effect; nearly all actives have a fitted effect of over 50% in size
# Shiga inhibitor: inhibitors of Shiga toxin in Vero cells; 9.2% of 290,000 active; Vero cells, Shiga toxin protein synthesis inhibition reporter; inhibition, % at 38.7 µM; in the data active = inhibition mostly above about 28%, no sharp cut-off; inactive = mostly below about 43%; also: 0% is about no effect
# MARV entry inh: blocks Marburg virus binding to or entry into cells; Marburg virus pseudotyped entry inhibition, cell reporter; Potency, µM (highest dose often 37.8 µM), inactives show at the top dose activity change, negative = inhibition, most hits filed as inhibitors; 1.8% of 300,000 active; calls by dose curve; tested in HEK293 cells; also: potency is read from the fitted curve at half-maximal effect; % is scaled to controls: 0 for no effect and ±100 for the full control effect
# Cycloheximide cs: counter-screen hit for Shiga toxin inhibitors, cycloheximide; cell reporter, cycloheximide protein synthesis inhibition counterscreen; max response, %; 12% of 300,000 active; AID 2314; in the data active = max response mostly above about 13%, no sharp cut-off; inactive = mostly below about 14%; also: read at 38.3 µM for the half of the compounds with a filed dose; 0% is about no effect
# * hit, by the source's call; ? = inconclusive; / = not tested or not shown; [ ] = dose if it differs, or a comment. Unless noted, calls follow the shape of the dose curve; as a rule, active = well fitted inhibition curve with a large enough effect; inconclusive = small, poorly fitted or top-dose-only effect, or another doubt; inactive = no such curve, though single readings can be large or run the other way.
SMILES,Pf growth 96h,Pf growth 48h,Lassa entry inh,Shiga inhibitor,MARV entry inh,Cycloheximide cs
Cc1nc(-c2nnc(-c3ccccc3)o2)c(C(F)(F)F)o1,12.2%,55.3%,?,48.5*,?,27.7*
Cc1cc(C)n2nc(SCC(=O)NC3CCCCC3)nc2n1,13.1µM*,-1.4%,/,7.2,/,14.3
CCc1ccc2occ(CC(=O)Nc3ccc(OC)c(Cl)c3)c2c1,/,/,9.1%[46.1 µM],36.5*,?,13.1
COc1ccc(C(CNC(=O)COc2ccc(C)cc2)N2CCCCC2)cc1 (stereo unspecified),/,/,1.3%[46.1 µM],/,6.5%[46.1 µM],/
CC(Sc1nc(-c2ccccc2)nc2c1COC(C)(C)C2)C(=O)N1CCOCC1 (stereo unspecified),8.28µM*,/,18.4%,-7.9,0.6%,-5.5
COc1cccc2cc(C(=O)NCCc3ccccc3)c(=O)oc12,8.6%,41.4%,?,-4.0,?,17.0*
CN(C)c1ccc(/C=C(/NC(=O)c2ccccc2)C(=O)N/N=C/c2ccc([N+](=O)[O-])c(O)c2)cc1,5.22µM*,13.1µM*,?,47.0*,8.9%,52.3*
CC(=O)C(Sc1nnnn1-c1ccccc1)C(C)=O,22.1%,38.8%,18.1%,-2.2,7.7%,8.5
CC(C)c1ccc(NC2CCCN(C(=O)c3cccs3)C2)cc1 (stereo unspecified),-28.4%,5.7%,/,22.7*,/,31.6*
Cc1occc1C(=O)NNC(=O)c1ccccc1Br,54.7%,46.2%,2.3%,27.8*,?,12.5
Clc1ccc(OCC#CCN2CCCCCC2)cc1,70.7%,1.0%,/,46.9*,/,12.1
O=C(NC1CCCC1)C(c1ccccc1F)N(C(=O)c1csnn1)C1CC1 (stereo unspecified),?,-4.3%,-0.9%[46.1 µM],-9.5,-26.6%[46.1 µM],-2.6
COc1ccc(N2CCN(C(=O)CCC(=O)c3cc(C)sc3C)CC2)cc1,?,-13.3%,-8.1%[46.1 µM],-15.6,?,7.1
O=C(Cc1n[nH]c(=O)[nH]c1=O)N/N=C/CCc1ccccc1,-19.1%,-12.4%,/,9.3,/,-2.8
CC(C)OCCCNc1ncnc2c1cnn2-c1ccccc1,?,?,?,55.1*,?,10.8
O=C(C(c1ccccc1)c1ccccc1)N1CC[C@@]2(O)CCCC[C@H]2C1,9.8%,-0.5%,-16.2%,-8.3,5.62µM*,-1.5
O=C(CCCc1c[nH]c2ccccc12)N[C@@H](Cc1c[nH]c2ccccc12)C(=O)O,8.28µM*,9.28µM*,5.9%[46.1 µM],1.0,7.6%[46.1 µM],0.7
CC(=O)c1sc(Nc2nc3cc4c(cc3s2)OCO4)nc1C,?,101.6%,/,74.2*,?,26.5
CCN(CC)CCC#CC(O)(c1ccccc1)C1CCCCC1 (stereo unspecified),?,?,?,-27.1,?,-1.7
O=C(O)c1ccc2c(=O)n3c(nc2c1)/C(=C/c1cccc(Cl)c1Cl)CCCC3,11.7µM*,-25.2%,0.6%,-7.2,-20.0%,-3.0
CCN(CC)c1ccc(/C=N/NC(=O)CNC(=O)c2ccccn2)cc1,-31.2%,6.0%,4.3%,83.5,?,12.3
Cc1c(C(=O)OCC(=O)Nc2c(C)n(C)n(-c3ccccc3)c2=O)cccc1[N+](=O)[O-],-7.1%,14.8%,-0.5%,-6.3,0.3%,5.0
O=C(Nc1nc(-c2cccs2)c(-c2ccccc2)s1)c1ccco1,11.7%,27.6%,?,31.2,-19.3%,18.3*
COc1cc(C(=O)N(Cc2cc3ccccc3[nH]c2=O)CC2CCCO2)cc(OC)c1OC (stereo unspecified),/,2.9%,4.9%,-12.0,0.8%,-4.7
CC(C)C(c1nnnn1Cc1ccc(F)cc1)N1CCN(C(=O)c2ccco2)CC1 (stereo unspecified),13.1µM*,?,6.0%,-13.1,-4.6%,-3.3
SMILES,Pf growth 96h,Pf growth 48h,Lassa entry inh,Shiga inhibitor,MARV entry inh,Cycloheximide cs
COc1ccc(/C=N/NC(=O)c2cccnc2)cc1CN1CCCc2ccccc21,-16.9%,?,-2.9%,1.8,-9.9%[46.1 µM],3.4
CC(OC(=O)/C=C/c1ccco1)C(=O)Nc1cccc([N+](=O)[O-])c1 (stereo unspecified),42.6%,32.2%,-16.3%,26.9,?,1.0
O=C(CSc1nccn1Cc1ccc(Cl)cc1)NC1CCCC1,/,/,-1.1%[46.1 µM],/,/,/
N#CC1=C(N)Oc2n[nH]c(-c3cccs3)c2C1c1ccncc1 (stereo unspecified),?,-10.7%,12.2%,18.0,11.8%,7.8
CCOc1ccccc1NC(=S)N1CCC(NC(=O)NC23CC4CC(CC(C4)C2)C3)CC1,?,-0.9%,-1.5%,17.3,-17.3%,-4.7
CC(Oc1ccc(Cl)cc1)C(=O)Nc1cccc(S(=O)(=O)N2CCOCC2)c1 (stereo unspecified),10.4µM*,?,/,/,/,/
O=C(NC1CCCCC1)c1ccc(CSc2nc3cccnc3n2Cc2ccccc2F)cc1,/,/,-28.0%[46.1 µM],/,/,/
COc1cccc(CNc2ccc(F)c(Cl)c2)c1OC,10.4µM*,/,?,-9.6,3.7%,2.4
CCOC(=O)c1ccc(S(=O)(=O)NCC(c2ccc(N(C)C)cc2)c2c[nH]c3ccccc23)cc1 (stereo unspecified),-18.9%,-16.0%,2.4%,14.7,-3.4%,1.8
CC(C)c1ccc(CN(C(=O)C2COc3ccccc3O2)C2CCS(=O)(=O)C2)cc1 (stereo unspecified),?,?,-15.6%,15.6,?,8.7
O=C(Nc1ccc(NC(=O)c2cccs2)cc1Cl)c1ccco1,13.4%,85.8%,7.3%,95.6*,22.8%[46.1 µM],38.0*
C[n+]1ccccc1/C=C/c1c(F)cccc1F,?,13.1µM*,?,-4.5,-10.9%[46.1 µM],1.2
Cc1cccc(NC(=S)NC2CCCC2)c1,5.8%,18.2%,2.1%,19.2,16.0%,8.7
CCOc1ccc(CCNC(=O)COC(=O)c2ccc(C)s2)cc1OCC,10.4µM*,-11.1%,/,43.6,/,11.6
Cc1ccc(-n2ccnc2SCC(=O)O)cc1C,19.6%,5.0%,/,10.5,/,1.6
COc1ccc2nc(SCc3ccccc3C)nc(C)c2c1,?,20.0%,10.6%,0.0,?,12.1*
CCOc1cc2c(cc1OCC)C(CC(=O)OC)N(C(=O)Nc1cc(OC)ccc1OC)CC2 (stereo unspecified),/,/,25.7%[46.1 µM],/,/,/
CC(C)N1CCN(Cc2nc(-c3ccccc3)cs2)CC1CCO (stereo unspecified),4.2%,31.5%,-6.9%[46.1 µM],24.3,?,19.7*
Cc1ccc2nc(NC(=O)c3ccccc3F)sc2c1,?,0.0%,?,82.6*,?,38.7*
CC(=O)Nc1ccc(NC(=O)c2cc(-n3cnnc3)ccc2Cl)cc1,11.0%,10.3%,/,-18.6,/,-2.3
O=C(CN1CCCCCC1)Nc1nc2ccccc2s1,/,/,28.1%[46.1 µM],/,4.2%[46.1 µM],/
Cc1ccc(Cl)cc1N1CCN(C(=O)CCS(=O)(=O)c2cccc3nonc23)CC1,11.7µM*,?,-15.5%,11.4,-8.2%,2.7
